Calpain2 inh – inhibitors of pig calpain II; purified calpain II, fluorogenic peptide substrate, 30 min; inhibition, % at 16 µM; actives 0.37% (n = 220,000);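 active = inhibition above about 50%, limit read from the data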
Efa HMGR inh – blocks class II HMG-CoA reductase of Enterococcus faecalis | actives 0.41% (n = 190,000) | purified E. faecalis HMGR, NADPH absorbance 340 nm kinetic | inhibition, % at 10 µM;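 active = inhibition above a set limit, the median over all tested compounds plus 3 SD, cut at about 9.5% in these data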;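 note: enzyme runs in reverse so mevalonate oxidation gives rising NADPH absorbance; 0% = complete reaction with DMSO and 100% = background rate lacking mevalonate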
ROMK primary – modulates human ROMK potassium channel activity. P48048. AID 1918. B-score at 10 µM. Tet-inducible ROMK, thallium flux fluorescence; actives lie on both sides. actives 2% (n = 130,000);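 active = signal ratio slope over the read window, or its plate-corrected B-score, at least 3 SD from the plate mean, either direction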;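 note: B-score of the F/F0 ratio slope over 7 to 12 s after thallium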
Target sequence (P48048 whole entry, looked up): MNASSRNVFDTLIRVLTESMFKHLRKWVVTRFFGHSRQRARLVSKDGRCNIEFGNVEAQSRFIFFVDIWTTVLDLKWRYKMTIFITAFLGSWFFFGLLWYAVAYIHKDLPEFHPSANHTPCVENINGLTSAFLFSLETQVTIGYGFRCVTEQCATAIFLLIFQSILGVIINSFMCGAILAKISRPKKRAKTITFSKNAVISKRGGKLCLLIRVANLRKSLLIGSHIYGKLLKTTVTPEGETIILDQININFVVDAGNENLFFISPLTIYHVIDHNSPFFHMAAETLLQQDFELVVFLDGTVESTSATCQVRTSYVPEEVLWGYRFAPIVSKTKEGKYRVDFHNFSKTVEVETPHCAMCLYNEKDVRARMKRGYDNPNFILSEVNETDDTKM
TNF necrop inh – TNF-alpha cell death inhibition in Jurkat FADD-/- cells; Jurkat FADD-/- TNF necroptosis rescue, ATP luminescence, 24 h; 0 = TNF only, 100 = no-TNF cells; activation (protection from cell death), % at 10 µM; actives 0.068% (n = 220,000); AID 463075;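 active = activation, meaning protection from cell death, of at least 50% relative to plate controls; inactive = activation below 50%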;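 note: necroptosis triggered by 40 ng/mL TNF-alpha added together with compound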
14-3-3 Bad inh – disrupts binding of bovine 14-3-3 zeta to phospho-Bad peptide; AID 781; TR-FRET 14-3-3zeta/Dy647-pBad peptide displacement, 1 h; inhibition, % at 21.7 µM; P63103; actives 0.71% (n = 220,000);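 active = inhibition above about 70%, limit read from the data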;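 note: 0% = full 14-3-3 plus peptide FRET controls and 100% = background without 14-3-3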
Target sequence (P63103 whole entry, looked up): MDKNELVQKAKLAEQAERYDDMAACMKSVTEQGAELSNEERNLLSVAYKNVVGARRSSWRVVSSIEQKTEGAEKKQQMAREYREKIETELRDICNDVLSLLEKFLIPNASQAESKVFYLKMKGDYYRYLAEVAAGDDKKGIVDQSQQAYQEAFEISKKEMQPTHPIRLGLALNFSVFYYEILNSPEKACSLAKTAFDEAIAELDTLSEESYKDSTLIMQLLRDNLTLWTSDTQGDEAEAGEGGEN
L929 necroptosis – L929 zVAD cell death inhibition; L929 zVAD necroptosis rescue, ATP luminescence, 24 h; with zVAD 60 µM; viability rescue, % at 10 µM; actives 0.38% (n = 220,000); AID 1377;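 active = activation, scaled between plate controls, above about 75%, limit read from the data; inactive = activation under that limit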;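 note: 0% = zVAD with DMSO and 100% = DMSO alone without zVAD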
* marks the source's active call; other numbers are inactive results; i = inactive; nt = no result shown; [ ] = dose if it differs, or a comment. Sampled rows, rich in hits. Any-hit rate of the full collection: about 3%.

SMILES | Calpain2 inh | Efa HMGR inh | ROMK primary | TNF necrop inh | 14-3-3 Bad inh | L929 necroptosis
O=C(N/N=C/c1ccc(Cl)c([N+](=O)[O-])c1)C1CC1 | 54* | -10 | -2.1 | 2 | 0 | -1
O=S(=O)(Nc1ccc(-c2csc(-c3ccccc3)n2)cc1)c1ccc(F)cc1 | 55* | -3 | nt | 6 | -8 | 1
CC1=CC(C)(C)Nc2ccc(OC(=O)C(Cc3ccccc3)N3C(=O)c4ccccc4C3=O)cc21 (centres undefined) | -30 | -5 | 0.25 | -5 | 13 | 97*
O=C(NCc1n[nH]c(=S)n1-c1ccccc1)c1cccs1 | -14 | 12* | 0.022 | 0 | 9 | 1
CCC(C)c1ccc(O)c(NC(=O)c2cncc(Br)c2)c1 (centres undefined) | -22 | -2 | 0.31 | 78* | 34 | 2
CCN(C)Cc1c(C(=O)N2CCc3ccccc3C2)nc2ccc(Cl)cn12 | -16 | -8 | -0.43 | 1 | -1 | 0
CC(=O)N(C)c1nc(N)n(-c2ccccc2)n1 | -12 | 16* | 0.4 | 0 | -3 | 0
Cc1ccc(-c2[nH]ncc2/C=N/n2c(COc3ccccc3C)nc3ccccc3c2=O)cc1 | 61* | -4 | 0.11 | 1 | 24 | 2
O=C(O)c1ccc(COc2ccccc2/C=C2\NC(=O)N(Cc3ccc(F)cc3)C2=O)cc1 | -3 | 11* | -0.63 | 0 | -3 | 23
Nc1c(C(=O)OCC(=O)NCc2ccccc2)[nH]c(=O)[nH]c1=O | -16 | nt | -0.24 | 2 | -2 | 1
O=C(O)CN1C(=O)SC(Nc2ccccc2C(=O)O)C1=O (centres undefined) | -71 | -2 | -0.061 | 4 | 3 | 1
CC(C)(C)c1nc(Sc2ccc([N+](=O)[O-])cn2)n[nH]1 | -5 | nt | nt | 4 | 1 | 1
CCN(CC)CCN1C2=C(C(=O)CC(C)(C)C2)C(c2cccc(F)c2)C2=C1CC(C)(C)CC2=O | i | -1 | -0.9 | 2 | -20 | -2
COc1ccc(N=Cc2c(O)n(-c3cccc(C)n3)c(=O)c3ccccc23)c(OC)c1 | -29 | nt | 0.15 | -4 | 2 | 0
COc1ccccc1C(c1nnnn1Cc1ccccc1)N1CCN(C2CCCC2)CC1 (centres undefined) | -13 | 1 | nt | 1 | 45 | 0
CC(C)(C)C(=O)NC(=S)NNC(=O)c1sc2ccccc2c1Cl | -20 | 2 | 7.3* | -10 | 3 | 8
Cn1c(SCC(=O)Nc2ccc3c(c2)oc2ccccc23)nnc1-c1ccccc1 | -84 | 0 | nt | 0 | 72*[fluorescence artefact?] | 0
COCCNC(=O)C(c1ccc(C)o1)N(C(=O)Cn1nnc2ccccc21)c1ccccc1 (centres undefined) | -17 | -3 | 0.45 | 1 | -8 | -3
COc1cccc(C(=O)CN(C(=O)c2ccc(Cl)cc2Cl)N2C(=O)c3ccccc3C2=O)c1 | 12 | -5 | nt | 2 | -7 | 2
CCN(CC)CCNc1nc2cc(OC)c(OC)cc2c2nc(-c3ccccc3)nn12 | i | -5 | 0.88 | -13 | -4 | -2
O=C(O)c1cc(-c2cccc([N+](=O)[O-])c2)n[nH]1 | -14 | -5 | 0.5 | 0 | -7 | 0
O=C1C(Cl)=C(Nc2ccccc2)C(=O)c2ccccc21 | 43 | 1 | -0.055 | -2 | -11 | 2
O=C(O)CCCCCN1C(=O)C2CCCCC2C1=O (centres undefined) | 16 | 0 | 0.7 | -1 | -9 | 0
COc1ccc(NC(=O)/C(=C/c2cccs2)NC(=O)c2ccco2)cc1 | -3 | nt | nt | 1 | -1 | 0
O=C(Nc1ccc2c(c1)OCCO2)c1cc(-c2ccccc2)nc2ccccc12 | -5 | 0 | nt | -12 | 2 | 2
SMILES | Calpain2 inh | Efa HMGR inh | ROMK primary | TNF necrop inh | 14-3-3 Bad inh | L929 necroptosis
COc1ccc(CNC(=O)C(c2ccco2)N(C(=O)c2ccccn2)c2ccccc2)cc1 (centres undefined) | -45 | 1 | nt | -2 | -12 | 1
CCOC(=O)C1CCCN(Cc2ccccc2C)C1 (centres undefined) | 9 | -5 | -0.78 | 3 | 76* | 1
Cc1cccc(C2Nc3ccccc3C(=O)N2c2ccc(F)cc2)n1 (centres undefined) | i | 9.8* | 0.18 | -1 | 0 | 0
COc1ccc(/C=N/Nc2cc(N(C)C)nc(N(C)C)n2)cc1 | 17 | 1 | -1.1 | 0 | -1 | 4
CCCCOc1ccc(-c2nc(-c3cccnc3)no2)cc1 | 27 | -4 | -0.39 | 4 | 160*[fluorescence artefact?] | 1
CCOC(=O)c1c(C)[nH]c(C)c1C(=O)COC(=O)c1ccc(OC)c(OC)c1 | 20 | -2 | -0.74 | -2 | -3 | 2
Cc1cc(C)n(CC(O)COc2ccccc2C)n1 (centres undefined) | 11 | 12* | 0.7 | 0 | -13 | 1
O=C(c1cccc(COc2ccc(Cl)cc2Cl)c1)N1CCN(c2ccccn2)CC1 | 70* | 2 | nt | -2 | 3 | 1
Cc1cc2nc3c(=O)[nH]c(=O)[nH]c3nc2c([N+](=O)[O-])c1N | -63 | -1 | nt | 0 | 73* | -1
COc1ccc(NC(=S)NNC(=O)c2nnn(-c3ccccc3)c2C)cc1 | 2 | -3 | 1.6 | 0 | -8 | 1
Cc1noc(C)c1COC(=O)CNC(=O)c1cccc(F)c1 | 59* | -6 | 0.77 | 1 | -14 | 2
COC(=O)C1=C(C)NC(C)=C(C(=O)OC)C1c1ccccc1[N+](=O)[O-] | -129 | 2 | -2.5* | -13 | 0 | 61
Cc1ccc(C(=O)N2CCN(c3ccccn3)CC2)cc1[N+](=O)[O-] | 6 | 10* | -0.57 | -2 | -4 | 1
Cn1cc(S(=O)(=O)Nc2ccc3c(c2)OCCO3)cn1 | -22 | 2 | 0.35 | 1 | 89* | 1
COc1cc(/C=C2\COC/C(=C\c3ccc(O)c(OC)c3)C2=O)ccc1O | 5 | nt | nt | -18 | -3 | 55
Cc1ccc(N=Nc2c(O)n(CN3CCOCC3)c3ccccc23)cc1 | -10 | -1 | nt | -3 | -10 | 85*
O=C(CSCc1c(Cl)cccc1Cl)N1CCOCC1 | 14 | -4 | 0.2 | 1 | -8 | 0
COc1cccc(C2CC(C(F)(F)F)n3ncc(C(=O)Nc4c(C)n(C)n(-c5ccccc5)c4=O)c3N2)c1 (centres undefined) | -3 | -2 | nt | -2 | -1 | 0
COc1ccccc1C1CCCN1Cc1nc(-c2ccc(C)s2)oc1C (centres undefined) | -102 | 12* | -0.3 | 2 | -6 | -1
C(=C\c1ccccc1)/C=N/N1CCN(Cc2ccccc2)CC1 | 50* | -4 | -0.95 | 0 | -2 | 1
COc1ccc(Br)cc1CN1CCN(C(=O)c2ccc(OC)c(OC)c2)CC1 | -35 | -1 | -0.14 | 1 | 22 | 1
Cc1cccc(C)c1NC(=S)N1CCCN(Cc2ccc(F)cc2)C1 | -33 | -3 | nt | 3 | -16 | 0

Compound activity: PubChem, several laboratories
